Screening results from PubChem.
Sampled rows, rich in hits. Any-hit rate of the full collection: about 7.6%.
Cy5 interf NS3h: enhances or quenches Cy5 fluorescence in NS3h assay. Cy5-dT15 DNA with NS3h, fluorescence interference; actives lie on both sides; signal over control mean, under 1 quenches. fluorescence interference ratio at 100 µM. 6% of 16,000 active;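 active = compound fluorescence over control fluorescence at most 0.8, a quencher, or at least a set upper limit, an enhancer; inactive = ratio between 0.8 and the set upper limit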
NS3h inh CB: hepatitis C NS3 helicase inhibition, primary screen; inhibition, % at 100 µM; NS3h Cy5-dT15 DNA binding, fluorescence polarization; 1.6% of 16,000 active; AID 687043;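 active = inhibition above the average over every tested compound plus 3 SD, cut at about 40% in these data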
HCV NS3h conf: hepatitis C NS3 helicase inhibition, confirmation | shares compounds with NS3h inh CB | NS3h binding to Cy5-dT15 DNA, fluorescence polarization | inhibition, % at 100 µM | 20% of 240 active;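 active = percent inhibition of 50% or more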
SSB FP counter: counter-screen for HCV NS3 helicase inhibitors: E. coli SSB binding. shares compounds with NS3h inh CB. E. coli SSB binding Cy5-dT15, fluorescence polarization. inhibition, % at 100 µM. 40% of 240 active. AID 720486;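 active = inhibition of at least 50%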;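 also: displacers lower Cy5 polarization so higher inhibition means more SSB displaced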
Target sequence (P0AGE0 whole entry, looked up): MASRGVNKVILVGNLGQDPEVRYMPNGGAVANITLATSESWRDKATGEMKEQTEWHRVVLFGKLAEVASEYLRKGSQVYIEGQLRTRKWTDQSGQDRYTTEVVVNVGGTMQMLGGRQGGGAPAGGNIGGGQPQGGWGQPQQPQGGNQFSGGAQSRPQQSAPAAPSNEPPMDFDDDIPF
Cy5 SSB fluor CB: Cy5 fluorescence interference in NS3h counter-screen; shares compounds with NS3h inh CB; Cy5-dT15/E. coli SSB fluorescence interference; actives lie on both sides; fluorescence interference ratio at 100 µM; 8% of 240 active; AID 720487;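 active = fluorescence interference ratio at or above 1.2, signal boosting, or at or below 0.8, signal quenching; inactive = ratio between 0.8 and 1.2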;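 also: ratio of compound well signal to mean negative control signal so 1 means no effect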
Cy5 interf conf: confirmation counter-screen for HCV NS3 helicase inhibitors: fluorescence interference; 44% of 240 active; Cy5-dT15 DNA/NS3h fluorescence interference counterscreen; shares compounds with NS3h inh CB; fluorescence interference ratio at 100 µM, hits read low;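 active = fluorescence interference ratio at or below 0.8 quencher or at or above a set limitenhancer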;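 also: ratio of compound fluorescence to mean of negative controls so 1 means no interference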
An asterisk follows results filed as active; . = no result shown; + = active, no number.

SMILES	Cy5 interf NS3h	NS3h inh CB	HCV NS3h conf	SSB FP counter	Cy5 SSB fluor CB	Cy5 interf conf
O=[N+]([O-])c1cccc(-c2nc(-c3ccc(Cl)cc3)no2)c1	0.98	-9	.	.	.	.
COc1cc(OC)c(C=C2C(=O)NC(=S)NC2=O)cc1Br	1	59*	15	38	0.98	0.97
CC(=O)N(C)C1=C(Cl)C(=O)c2ccccc2C1=O	0.85	90*	85*	0	0.97	0.97
O=C1/C(=C/c2ccc([N+](=O)[O-])cc2)NC(=S)N1c1ccccc1	0.89	8	.	.	.	.
Cc1cc(=O)n2[nH]c(-c3cccs3)cc2n1	1.1	1	.	.	.	.
O=C1N=c2ccc([N+](=O)[O-])cc2=C1c1sc(=S)n(Cc2ccco2)c1O	1.1	9	.	.	.	.
CC(C)C(=O)NS(=O)(=O)c1ccc(NC(=O)C(F)(F)F)cc1	1.1	-6	.	.	.	.
Cc1c(Cl)cccc1NC(=O)C(=O)NCc1ccc(F)cc1	1	16	.	.	.	.
O=C(N/N=C/c1cc(Br)c(Br)o1)c1cncc(Br)c1	1	9	.	.	.	.
O=C(Nc1ccc(NC(=O)c2ccc3ccccc3c2)cc1)c1ccccc1	1	6	.	.	.	.
CCOC(=O)c1ccccc1NC(=O)CSC(N)=O	1	4	.	.	.	.
CN(C)c1ccc(NS(=O)(=O)c2ccc(N3C(=O)CCC3=O)cc2)cc1	0.92	50*	32	61*	1.1	0.96
Cc1ccc(N2C(=O)NC(=O)/C(=C\c3ccc(-c4ccc(C)c([N+](=O)[O-])c4)o3)C2=O)cc1	1.1	61*	2	24	0.96	0.89
CCOc1ccc(NC(=O)c2ccccc2NC(=O)c2ccccc2Cl)cc1	1	8	.	.	.	.
COc1ccc(NS(=O)(=O)c2ccc(NC(=S)NC(=O)c3sc4cc(F)ccc4c3Cl)cc2)nn1	0.98	63*	14	8	1	0.76*
C=CCc1cccc2cc(C(=O)Nc3cccc4c3C(=O)c3ccccc3C4=O)c(=O)oc12	0.94	58*	-1	-3	1	1
O=C(Nc1cccc(Oc2ccc(C(=O)O)c(C(=O)O)c2)c1)c1ccc(-c2ccccc2)cc1	1.1	52*	16	19	0.9	0.74*
O=C(O)CCn1c(O)c(C2=c3cc([N+](=O)[O-])ccc3=NC2=O)sc1=S	0.94	28	9	28	0.93	0.77*
Cc1cc(/C=C2/SC(=S)NC2=O)c(C)n1-c1ccc([N+](=O)[O-])cc1	1	-5	.	.	.	.
COCCNC(=O)c1ccc(Cl)c([N+](=O)[O-])c1	1.1	4	.	.	.	.
Cc1ccc(/C=C2/SC(=O)N(c3ccccc3)C2=O)cc1	0.97	18	.	.	.	.
CCN1C(=O)/C(=C\c2cccc(C)c2)SC1=S	0.94	-2	.	.	.	.
COc1cc(/C=C2/C(=O)NC(=S)N(c3ccccc3F)C2=O)ccc1OCc1ccc(C(=O)O)cc1	1.1	9	.	.	.	.
C=CCOc1ccccc1C=C1C(=O)NC(=S)NC1=O	0.92	56*	40	107*	0.9	1
COCCN1C(=O)/C(=C\c2ccco2)SC1=S	0.98	12	.	.	.	.
SMILES	Cy5 interf NS3h	NS3h inh CB	HCV NS3h conf	SSB FP counter	Cy5 SSB fluor CB	Cy5 interf conf
CN1C(=O)C(=O)C(=C(O)c2ccc(Cl)cc2)C1c1cccc([N+](=O)[O-])c1 (stereo unspecified)	1.2	5	.	.	.	.
COc1ccc(C(=O)/C=C/Nc2ccccc2I)cc1OC	1.1	3	.	.	.	.
CCN(CC)CCN1C(=O)c2ccccc2NC1c1cccc(F)c1 (stereo unspecified)	1.1	41*	4	10	0.94	0.96
CCOc1ccccc1NC(=O)C(=O)NCc1ccc(F)cc1	1	22	.	.	.	.
CSc1ccc(CN2CCN(S(C)(=O)=O)CC2)cc1	1	0	.	.	.	.
CCN(C)c1ccc(C=C2C(=O)NC(=O)NC2=O)cc1	1.9*	92*	111*	95*	1.5*	2.2*
CCCCOc1ccc(NC(=O)CSc2nnc(-c3cccc(F)c3)n2-c2ccccc2)cc1	1.1	2	.	.	.	.
CC1C(c2ccccc2)NC(c2ccccc2)C(C)C1O (stereo unspecified)	1	-4	.	.	.	.
O=[N+]([O-])c1ccc(-n2nnc3ccccc32)nc1	1	11	.	.	.	.
Cn1c2ccc(CC(N)=O)cc2c2cc(CC(N)=O)ccc21	1.2	44*	2	8	1.1	0.84
CC/C(=N/NC(=O)/C(=C\c1ccc2c(c1)OCO2)NC(=O)c1ccccc1)c1ccccc1	1.1	8	.	.	.	.
COc1cc(/C=C2/SC(=S)NC2=O)cc(Cl)c1OCc1ccc(Cl)cc1Cl	1	48*	12	55*	0.94	0.85
COc1ccc2occ(C(=O)c3ccccc3Cl)c(=O)c2c1	1	57*	26	8	0.99	0.88
COC(=O)c1cc(N2C(=O)C3C4C=CC(C5CC45)C3C2=O)ccc1Cl (stereo unspecified)	0.69*	8	.	.	.	.
Cc1cc(=O)oc2c1ccc1oc(/C(=N/O)c3ccc(Cl)cc3)c(C)c12	0.94	-1	.	.	.	.
O=C1c2cc(S(=O)(=O)Nc3ccncc3)ccc2-c2ccc(S(=O)(=O)Nc3ccncc3)cc21	0.92	15	.	.	.	.
COc1cc(C=C2C(=O)NC(=O)NC2=O)ccc1OC(C)C	1.1	21	.	.	.	.
NS(=O)(=O)c1ccc(NC(=S)NC(=O)c2ccccc2)cc1	1	50*	37	83*	1	1
CSc1ccc(S(=O)(=O)N(CC(=O)Nc2cccc(C(C)=O)c2)c2ccc(C)cc2)cc1	0.92	11	.	.	.	.
Cc1c(NC(=S)NC(=O)/C=C/c2ccccc2)cccc1-c1nc2ncccc2o1	1.1	-24	.	.	.	.
CN(C)c1ccc(C(=O)N2CCN(Cc3ccccc3)CC2)cc1	0.84	-6	.	.	.	.
CCOC(=O)c1c(NC(=O)CSc2ncnc3sc4c(c23)CCCC4)sc2c1CCCC2	0.93	-1	.	.	.	.
O=C(NCCO)C(=O)Nc1ccc(F)cc1	0.97	-14	.	.	.	.
Cc1cc(C)cc(N2C(=O)NC(=O)/C(=C\c3ccc(I)o3)C2=O)c1	1.1	46*	39	92*	1	1
CN(C)c1ccc(/C=C2/C(=O)NC(=O)N(CCCO)C2=O)cc1	0.94	19	.	.	.	.
CCOc1cccc(C(=O)Nc2nnc(-c3cccc(OCC)c3)s2)c1	1.1	-7	.	.	.	.
CS(=O)(=O)N(CC(=O)Nc1ccc(Cl)cc1)c1ccc(Br)cc1	1	17	.	.	.	.
Cc1ccc2nc(Nc3nc(C)cc(-c4ccccc4)n3)nc(C)c2c1	1.1	23	.	.	.	.
COc1cccc(/C=C2/SC(N)=NC2=O)c1	1.3*	53*	-8	3	0.97	1
O=c1c2c(nc3cc(-c4cccs4)[nH]n13)CCS2	1.1	60*	-2	25	1	0.81
